Reference: ChEMBL document CHEMBL1961873, “Compounds: GSK PKIS; Assays: Nanosyn kinase panel” (2012)

Key:
[1] = system: Epidermal growth factor receptor (Homo sapiens), P00533 [T790M]; conditions: at 1 µM
[2] = system: Epidermal growth factor receptor (Homo sapiens), P00533 [L858R,T790M]; conditions: at 0.1 µM
[3] = system: Epidermal growth factor receptor (Homo sapiens), P00533 [L858R,T790M]; conditions: at 1 µM
[4] = molecular target: Ephrin type-A receptor 2 (Homo sapiens) (UniProt P29317); conditions: at 0.1 µM
Chain of Ephrin type-A receptor 2 (Homo sapiens) (P29317 whole entry): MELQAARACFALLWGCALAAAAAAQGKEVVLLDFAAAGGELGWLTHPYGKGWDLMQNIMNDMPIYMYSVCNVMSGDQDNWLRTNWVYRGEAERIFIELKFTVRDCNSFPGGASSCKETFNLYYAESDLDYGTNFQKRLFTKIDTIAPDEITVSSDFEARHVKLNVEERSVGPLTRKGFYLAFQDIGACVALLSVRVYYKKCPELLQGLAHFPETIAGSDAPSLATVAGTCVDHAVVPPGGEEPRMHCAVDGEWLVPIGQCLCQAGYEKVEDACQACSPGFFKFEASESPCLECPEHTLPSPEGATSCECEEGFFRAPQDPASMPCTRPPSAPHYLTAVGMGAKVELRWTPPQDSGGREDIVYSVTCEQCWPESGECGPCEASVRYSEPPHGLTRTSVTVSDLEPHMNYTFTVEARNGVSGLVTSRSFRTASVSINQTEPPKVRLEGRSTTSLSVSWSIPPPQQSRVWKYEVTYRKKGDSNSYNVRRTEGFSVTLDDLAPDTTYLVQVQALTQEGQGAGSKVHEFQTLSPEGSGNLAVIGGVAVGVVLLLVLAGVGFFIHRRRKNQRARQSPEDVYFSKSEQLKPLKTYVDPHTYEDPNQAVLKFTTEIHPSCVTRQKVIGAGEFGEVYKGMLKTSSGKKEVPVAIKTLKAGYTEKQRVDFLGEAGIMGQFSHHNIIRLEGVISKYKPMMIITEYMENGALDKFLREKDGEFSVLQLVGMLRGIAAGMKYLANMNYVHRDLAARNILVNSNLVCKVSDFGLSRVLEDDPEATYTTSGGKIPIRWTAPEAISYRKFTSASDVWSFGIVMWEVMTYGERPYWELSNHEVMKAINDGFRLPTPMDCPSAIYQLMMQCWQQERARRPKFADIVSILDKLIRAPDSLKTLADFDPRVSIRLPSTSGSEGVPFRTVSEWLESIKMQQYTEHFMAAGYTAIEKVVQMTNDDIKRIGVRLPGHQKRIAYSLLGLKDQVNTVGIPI

[5] = molecular target: Ephrin type-A receptor 2 (Homo sapiens) (UniProt P29317); conditions: at 1 µM
[6] = molecular target: T1, Ephrin type-A receptor 3 (Homo sapiens) (UniProt P29320); conditions: at 0.1 µM
T1 sequence (whole entry): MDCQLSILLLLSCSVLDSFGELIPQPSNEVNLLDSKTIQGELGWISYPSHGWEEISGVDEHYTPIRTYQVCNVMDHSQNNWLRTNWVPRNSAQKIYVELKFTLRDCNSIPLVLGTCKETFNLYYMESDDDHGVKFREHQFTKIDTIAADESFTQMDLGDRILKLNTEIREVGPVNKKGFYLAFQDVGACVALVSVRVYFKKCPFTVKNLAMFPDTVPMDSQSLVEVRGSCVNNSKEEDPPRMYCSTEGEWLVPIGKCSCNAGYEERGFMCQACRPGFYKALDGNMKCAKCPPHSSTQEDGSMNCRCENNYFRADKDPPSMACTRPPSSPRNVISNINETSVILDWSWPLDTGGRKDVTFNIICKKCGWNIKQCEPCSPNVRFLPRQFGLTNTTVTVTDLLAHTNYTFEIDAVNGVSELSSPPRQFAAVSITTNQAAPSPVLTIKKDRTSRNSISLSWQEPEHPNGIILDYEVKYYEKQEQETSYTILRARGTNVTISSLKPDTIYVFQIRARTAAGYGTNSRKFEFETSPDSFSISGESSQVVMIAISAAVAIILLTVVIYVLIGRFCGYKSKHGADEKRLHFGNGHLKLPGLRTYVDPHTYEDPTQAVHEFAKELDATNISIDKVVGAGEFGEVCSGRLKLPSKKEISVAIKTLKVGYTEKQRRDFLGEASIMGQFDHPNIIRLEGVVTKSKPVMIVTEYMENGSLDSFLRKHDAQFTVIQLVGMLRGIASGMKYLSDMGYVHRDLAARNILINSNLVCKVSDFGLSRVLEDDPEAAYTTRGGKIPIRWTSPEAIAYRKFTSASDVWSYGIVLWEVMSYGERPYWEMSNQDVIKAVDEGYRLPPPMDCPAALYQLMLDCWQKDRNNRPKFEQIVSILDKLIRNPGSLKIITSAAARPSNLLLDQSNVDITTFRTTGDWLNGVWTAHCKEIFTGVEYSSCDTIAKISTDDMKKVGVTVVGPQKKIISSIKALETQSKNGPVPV

[7] = molecular target: T1, Ephrin type-A receptor 3 (Homo sapiens); conditions: at 1 µM
[8] = molecular target: Ephrin type-A receptor 4 (Homo sapiens) (UniProt P54764); conditions: at 0.1 µM
Chain of Ephrin type-A receptor 4 (Homo sapiens) (P54764 whole entry): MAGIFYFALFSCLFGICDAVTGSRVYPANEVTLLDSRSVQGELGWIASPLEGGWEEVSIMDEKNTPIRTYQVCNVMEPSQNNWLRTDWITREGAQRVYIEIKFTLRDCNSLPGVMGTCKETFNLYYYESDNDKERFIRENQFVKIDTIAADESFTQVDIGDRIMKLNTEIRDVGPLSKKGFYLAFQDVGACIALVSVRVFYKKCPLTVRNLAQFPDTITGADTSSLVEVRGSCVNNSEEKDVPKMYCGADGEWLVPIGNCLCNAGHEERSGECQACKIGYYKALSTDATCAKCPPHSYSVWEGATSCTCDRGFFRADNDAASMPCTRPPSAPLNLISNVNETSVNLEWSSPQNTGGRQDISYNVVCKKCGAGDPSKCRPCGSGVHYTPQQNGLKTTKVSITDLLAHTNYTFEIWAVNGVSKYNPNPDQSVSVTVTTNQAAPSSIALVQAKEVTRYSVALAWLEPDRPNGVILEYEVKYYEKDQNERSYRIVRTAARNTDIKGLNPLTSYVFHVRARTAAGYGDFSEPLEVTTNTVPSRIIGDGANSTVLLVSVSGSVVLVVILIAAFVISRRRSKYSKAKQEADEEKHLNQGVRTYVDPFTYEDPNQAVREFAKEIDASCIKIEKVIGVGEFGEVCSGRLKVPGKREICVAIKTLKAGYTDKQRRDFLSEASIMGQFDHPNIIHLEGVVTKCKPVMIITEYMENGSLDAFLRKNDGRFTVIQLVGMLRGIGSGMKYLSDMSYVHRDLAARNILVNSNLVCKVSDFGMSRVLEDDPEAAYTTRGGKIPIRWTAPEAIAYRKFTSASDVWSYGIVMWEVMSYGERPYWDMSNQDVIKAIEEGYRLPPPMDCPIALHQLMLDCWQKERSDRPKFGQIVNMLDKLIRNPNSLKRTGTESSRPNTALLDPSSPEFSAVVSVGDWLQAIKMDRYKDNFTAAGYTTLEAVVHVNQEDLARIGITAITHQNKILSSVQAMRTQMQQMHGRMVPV

[9] = molecular target: Ephrin type-A receptor 4 (Homo sapiens) (UniProt P54764); conditions: at 1 µM
[10] = molecular target: T2, Ephrin type-B receptor 2 (Homo sapiens) (UniProt P29323); conditions: at 0.1 µM;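 also: reported as mean inhibition of EPHB2, from the GSK PKIS dataset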
T2 sequence (whole entry): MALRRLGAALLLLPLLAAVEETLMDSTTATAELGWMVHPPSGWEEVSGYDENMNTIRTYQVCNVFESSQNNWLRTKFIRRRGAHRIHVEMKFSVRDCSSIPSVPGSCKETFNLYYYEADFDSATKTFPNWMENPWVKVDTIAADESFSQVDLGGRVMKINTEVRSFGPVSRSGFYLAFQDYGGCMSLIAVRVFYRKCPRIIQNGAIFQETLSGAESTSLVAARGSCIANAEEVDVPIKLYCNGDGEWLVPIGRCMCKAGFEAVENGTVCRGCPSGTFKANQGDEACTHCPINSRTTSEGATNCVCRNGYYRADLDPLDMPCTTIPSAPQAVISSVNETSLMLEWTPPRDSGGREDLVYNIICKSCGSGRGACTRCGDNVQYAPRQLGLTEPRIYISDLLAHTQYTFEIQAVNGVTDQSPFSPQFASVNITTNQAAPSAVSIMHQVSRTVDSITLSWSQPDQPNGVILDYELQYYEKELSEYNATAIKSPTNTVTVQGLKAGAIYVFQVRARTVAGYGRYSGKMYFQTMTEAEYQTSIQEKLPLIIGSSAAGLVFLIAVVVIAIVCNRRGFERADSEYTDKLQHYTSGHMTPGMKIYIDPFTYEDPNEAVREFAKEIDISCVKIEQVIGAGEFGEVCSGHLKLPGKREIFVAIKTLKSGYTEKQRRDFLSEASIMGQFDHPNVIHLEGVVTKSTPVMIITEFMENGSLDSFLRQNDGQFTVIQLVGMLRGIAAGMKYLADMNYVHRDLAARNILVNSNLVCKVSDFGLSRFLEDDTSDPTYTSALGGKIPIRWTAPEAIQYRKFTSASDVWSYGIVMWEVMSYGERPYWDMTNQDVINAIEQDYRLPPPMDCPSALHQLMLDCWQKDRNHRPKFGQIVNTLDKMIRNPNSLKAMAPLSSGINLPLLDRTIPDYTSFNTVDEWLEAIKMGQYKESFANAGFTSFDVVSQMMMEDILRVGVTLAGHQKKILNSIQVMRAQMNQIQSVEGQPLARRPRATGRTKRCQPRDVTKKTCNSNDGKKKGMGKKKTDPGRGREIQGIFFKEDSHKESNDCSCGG

Chain of Epidermal growth factor receptor (Homo sapiens), P00533 [L858R,T790M] (P00533 whole entry T790M/L858R, looked up): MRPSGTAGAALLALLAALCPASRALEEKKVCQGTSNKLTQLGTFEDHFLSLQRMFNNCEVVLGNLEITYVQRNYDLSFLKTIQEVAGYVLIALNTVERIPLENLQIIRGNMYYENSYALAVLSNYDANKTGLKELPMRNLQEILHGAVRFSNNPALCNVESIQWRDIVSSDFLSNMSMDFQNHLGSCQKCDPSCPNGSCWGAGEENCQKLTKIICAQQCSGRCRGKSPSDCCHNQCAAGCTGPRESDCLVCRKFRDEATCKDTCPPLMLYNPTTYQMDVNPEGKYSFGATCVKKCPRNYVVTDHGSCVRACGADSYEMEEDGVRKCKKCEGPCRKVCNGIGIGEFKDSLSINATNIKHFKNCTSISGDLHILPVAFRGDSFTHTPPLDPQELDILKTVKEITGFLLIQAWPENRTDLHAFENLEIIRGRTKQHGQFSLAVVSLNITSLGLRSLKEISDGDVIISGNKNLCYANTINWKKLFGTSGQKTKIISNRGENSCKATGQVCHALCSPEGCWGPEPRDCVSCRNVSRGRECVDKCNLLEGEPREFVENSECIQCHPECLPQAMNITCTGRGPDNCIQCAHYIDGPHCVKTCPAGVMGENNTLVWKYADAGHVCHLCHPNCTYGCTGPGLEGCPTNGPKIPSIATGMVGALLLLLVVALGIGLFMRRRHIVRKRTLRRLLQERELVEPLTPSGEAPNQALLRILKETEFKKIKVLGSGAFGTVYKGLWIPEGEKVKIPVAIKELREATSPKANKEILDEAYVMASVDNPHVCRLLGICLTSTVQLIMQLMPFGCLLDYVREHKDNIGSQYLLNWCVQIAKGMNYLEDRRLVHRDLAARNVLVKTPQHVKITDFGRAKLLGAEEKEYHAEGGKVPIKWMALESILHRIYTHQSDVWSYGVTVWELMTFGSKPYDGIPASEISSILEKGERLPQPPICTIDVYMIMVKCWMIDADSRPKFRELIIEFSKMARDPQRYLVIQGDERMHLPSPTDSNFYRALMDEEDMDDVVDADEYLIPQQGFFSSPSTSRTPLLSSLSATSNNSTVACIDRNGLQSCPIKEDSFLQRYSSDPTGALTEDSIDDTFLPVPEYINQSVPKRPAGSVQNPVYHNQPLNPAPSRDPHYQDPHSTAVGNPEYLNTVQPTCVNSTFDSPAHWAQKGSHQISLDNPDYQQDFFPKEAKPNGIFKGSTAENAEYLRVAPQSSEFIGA
Chain of Epidermal growth factor receptor (Homo sapiens), P00533 [T790M] (P00533 whole entry T790M): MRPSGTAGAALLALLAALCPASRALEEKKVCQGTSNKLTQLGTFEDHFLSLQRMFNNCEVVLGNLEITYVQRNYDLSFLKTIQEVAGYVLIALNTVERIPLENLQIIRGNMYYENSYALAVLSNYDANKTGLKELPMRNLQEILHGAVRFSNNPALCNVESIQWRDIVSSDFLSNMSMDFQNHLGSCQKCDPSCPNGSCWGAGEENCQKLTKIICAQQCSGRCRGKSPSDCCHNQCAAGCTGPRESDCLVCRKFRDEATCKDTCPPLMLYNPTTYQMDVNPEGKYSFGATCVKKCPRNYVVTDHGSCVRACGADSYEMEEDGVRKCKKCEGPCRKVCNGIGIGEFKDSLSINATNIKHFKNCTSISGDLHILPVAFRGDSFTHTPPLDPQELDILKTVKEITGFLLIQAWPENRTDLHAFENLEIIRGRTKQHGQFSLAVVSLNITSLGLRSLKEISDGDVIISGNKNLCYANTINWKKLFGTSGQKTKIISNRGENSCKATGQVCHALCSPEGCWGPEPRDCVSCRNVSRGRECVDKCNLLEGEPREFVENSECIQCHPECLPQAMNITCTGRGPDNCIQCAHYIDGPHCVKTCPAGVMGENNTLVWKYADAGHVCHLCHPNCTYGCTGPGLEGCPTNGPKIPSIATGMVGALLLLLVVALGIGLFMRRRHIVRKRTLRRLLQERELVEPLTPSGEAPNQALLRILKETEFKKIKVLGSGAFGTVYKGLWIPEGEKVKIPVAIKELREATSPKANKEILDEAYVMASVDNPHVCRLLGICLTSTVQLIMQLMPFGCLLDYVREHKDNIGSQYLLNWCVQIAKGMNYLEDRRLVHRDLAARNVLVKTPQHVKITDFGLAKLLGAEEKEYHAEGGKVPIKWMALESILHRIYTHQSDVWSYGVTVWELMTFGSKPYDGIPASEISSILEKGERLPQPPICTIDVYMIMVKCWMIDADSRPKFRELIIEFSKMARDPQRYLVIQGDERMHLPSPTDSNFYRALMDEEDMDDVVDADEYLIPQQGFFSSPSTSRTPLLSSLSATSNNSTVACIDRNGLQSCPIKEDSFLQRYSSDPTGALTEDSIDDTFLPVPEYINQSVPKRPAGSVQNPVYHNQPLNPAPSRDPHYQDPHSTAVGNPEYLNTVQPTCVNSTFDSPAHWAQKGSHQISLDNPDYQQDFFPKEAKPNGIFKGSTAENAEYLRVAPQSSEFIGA

| Compound | inhibition [1] [%] | inhibition [2] [%] | inhibition [3] [%] | inhibition [4] [%] | inhibition [5] [%] | inhibition [6] [%] | inhibition [7] [%] | inhibition [8] [%] | inhibition [9] [%] | inhibition [10] [%] |
| --- | --- | --- | --- | --- | --- | --- | --- | --- | --- | --- |
| N#Cc1cccc(Nc2ncc(-c3ccccc3)o2)c1 | 3.24 | 0.29 | 3.37 | 1.14 | 0.54 | 2.39 | 1.84 | 6.35 | 8.39 | 2.84 |
| CC(C)c1ccc(-c2cc(-c3c[nH]nc3-c3ccccn3)ccn2)cc1 | 0.59 | -1.17 | -2.79 | -1.11 | -2.27 | 2.58 | 5.79 | 6.74 | 4.1 | 7.84 |
| COc1cc2c(cc1Nc1nc(Nc3cccc(F)c3C(N)=O)c3cc[nH]c3n1)N(C(=O)CN1CCN(C(C)C)CC1)CC2 | 27 | 1.09 | 47.3 | 1.37 | 0.53 | 1.47 | 0.43 | 3.76 | 4.41 | 2.75 |
| CCN1CCC(C(=O)Nc2n[nH]c3nnc(-c4cccc(F)c4F)cc23)CC1 | 0.18 | 0.75 | -1.85 | -3.74 | -3.34 | -0.58 | -0.43 | -1.7 | -0.26 | 0.41 |
| COc1ccc(Nc2ncc(-c3ccccc3)o2)cc1OC | -1.98 | -0.33 | -0.29 | 0.89 | 2.73 | -1.2 | 1.63 | 2.72 | 1.61 | -1.69 |
| CNC(=O)c1cncc(/C=C/c2ccccc2C)c1 | 4.37 | 1.98 | 6.74 | 2.22 | 3.92 | 6.53 | 6.47 | 11.7 | 26.1 | 7.84 |
| Cc1ccc(-c2cc3c(NC(=O)C4CC4)ncnc3o2)cc1 | 0.67 | 1.96 | 5.94 | 3.08 | 7.49 | 3.73 | 5.51 | 8.88 | 20.5 | 9.13 |
| CCOc1ccc2c(-c3ccnc(Nc4cc(OC)cc(C(F)(F)F)c4)n3)cnn2n1 | 0.47 | 0.87 | -2.16 | -2.58 | -0.79 | -0.82 | 1.98 | 2.94 | 6.63 | 3.54 |
| FC(F)(F)CNc1nccc(-c2cnn3ncccc23)n1 | 0.02 | -1.87 | 1.32 | 0.5 | -1.3 | 3.4 | 4.73 | 5.82 | 7.58 | 5.3 |
| CN(c1ccc(NC(=O)NCCN2CCOCC2)cc1)c1ccnc(Nc2ccc(CS(C)(=O)=O)cc2)n1 | 4.33 | 0.85 | 2.57 | 2.23 | 2.79 | 4.27 | 5.54 | 8.57 | 19.6 | 6.47 |
| COc1cccc(Nc2nccc(-c3cnn4ncccc34)n2)c1 | 1.13 | 4.75 | 9.99 | 1.1 | 12.2 | 4.37 | 8.81 | 9.73 | 36.6 | 9.43 |
| CC1=C(C(=O)Nc2ccc3[nH]nc(C)c3c2)C(c2ccc(C(F)(F)F)cc2)CC(=O)N1 (stereo not given) | -0.09 | 3.65 | -0.97 | 2.9 | 2.18 | 2.71 | 2.28 | 5.51 | 5.67 | 5.5 |
